We go through 40 molecules from PubChem BioAssay AID651789 (National Center for Advancing Translational Sciences (NCATS), 2012).

Results filed as inconclusive are left out. Values without a mark were called inactive. Activity calls are given as the source filed them. The call rests on the fitted dose curve; in most records, active means well fitted inhibition curve with a large enough effect; inconclusive means small, poorly fitted or top-dose-only effect; inactive means no such curve, though single readings can be large or run the other way.
Potency means the concentration at half of the fitted maximal effect.

The test can be described thus: Acumen qHTS Assay for Inhibitors of the mTORC1 Signaling Pathway in WT MEF Cells: Hit Validation. Further: nearly all actives have a fitted effect of over 60% in size.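 On activity change, negative = inhibition: phospho-rpS6 Ser235/236 immunofluorescence normalised to propidium iodide cell stain; percent of cells above a cutoff set by 7.5 nM rapamycin treated wells.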 The settings on record: Acumen imaging; series mostly up to 37.3 µM; activity change, negative = inhibition: at the top concentration. An outline of the steps: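 Read-out is immunofluorescent phospho-rpS6 (Ser235/236) normalised to PI-stained cell number, reported as % active cells using a 7.5 nM rapamycin threshold. Cells: WT or Tsc2-/-, p53-/- MEFs, compound-exposed 24 h at 37C; PI count also tracks viability.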
For `COc1ccc(N2CC(c3nc(-c4cc(OC)c(OC)c(OC)c4)no3)CC2=O)cc1Cl` (stereo not given), the “activity change, negative = inhibition” value is -13%.
Regarding `O=C(NCCc1nc2ccccc2n1Cc1ccc(Cl)cc1Cl)c1ccco1`, the “activity change, negative = inhibition” value was -12.8%.
Take `Cc1nn(CCCC(=O)NCc2ccccc2)c(=O)c2c1sc1ccccc12`: the “activity change, negative = inhibition” value was 38.6%.
With `CCOC(=O)c1ccc(NC(=O)c2nc(S(=O)(=O)Cc3ccccc3)ncc2Cl)cc1`, the Potency is 6.56 µM (active).
Regarding `CCn1c2ccccc2c2cc(CN3CCN(Cc4ccc(Cl)cc4)CC3)ccc21`, the “activity change, negative = inhibition” value was 18.5%.
As for `CCN(CC)CCn1c(=N)n(CC(O)COc2ccccc2C)c2ccccc21` (stereo not given), the Potency was 11.7 µM (active).
With `CCCS(=O)(=O)c1ncc(Cl)c(C(=O)N2CCN(c3ccc(OC)cc3)CC2)n1`, the Potency was 2.93 µM (active).
On the same count and under the same terms, as for `CCCCC(CC)CNC(=O)c1ccc(Cn2c(=O)[nH]c3cc(OC)c(OC)cc3c2=O)cc1` (stereo not given), the figure is 13.1 µM (active).
With `Cc1cc(C)cc(C(=O)Nc2ccc(-c3nc4ncccc4o3)cc2)c1`, the “activity change, negative = inhibition” value is -13.1%.
As for `CCC(C)NC(=O)c1sc2nc(C)c(C(=O)Nc3ccc(C)cc3C)c(-c3ccc(Cl)cc3)c2c1N` (stereo not given), the “activity change, negative = inhibition” value is 13.2%.
For the molecule `COc1ccc(-c2n[nH]c3c2C(c2ccc(O)cc2)N(c2ccc(Br)cc2)C3=O)cc1` (stereo not given), the “activity change, negative = inhibition” value is -28.7%.
On to `Cc1cccc(N2CCN(c3ncnc4c3nc3n4CCCCC3)CC2C)c1` (stereo not given), for which the Potency was 11.7 µM (active).
As to `Cc1c(C2=CCN(S(=O)(=O)c3ccc(Br)cc3)CC2)c2ccccc2n1CC(=O)N1CCCC1`, the “activity change, negative = inhibition” value is 1.53%.
Consider `COc1cccc(-n2c(-c3ccc(C)cc3)cc3c2CC(C)(C)CC3=O)c1`, for which the “activity change, negative = inhibition” value is -25.8%.
Take `Cc1cccc(NC(=O)c2nc(S(C)(=O)=O)ncc2Cl)c1`: the Potency is 1.65 µM (active).
For the molecule `COc1ccc(-c2[nH]nc3nc(-c4cc(OC)c(OC)c(OC)c4)cc(C(=O)O)c23)cc1`, the “activity change, negative = inhibition” value was 23.3%.
On to `COc1ccc2c(CNCCc3cccs3)c(C(=O)O)n(Cc3ccc(F)cc3Cl)c2c1`, for which the “activity change, negative = inhibition” value is -2.41%.
With `CCCCCCCCCCCCCCC[C@H](O)[C@@H](N)CO`, the “activity change, negative = inhibition” value is -6.82%.
On to `Cc1c(C(=O)Nc2ccc(F)cc2F)nnn1-c1ccccc1Br`, for which the “activity change, negative = inhibition” value was 7.63%.
On to `CCN1CCOC(=O)C1CC(=O)Nc1ccc(Br)cc1` (stereo not given), for which the “activity change, negative = inhibition” value was 11.3%.
`CCCCN(C)C(=O)CSc1c2c(nc3ccc(Cl)cc13)CCCC2`: the “activity change, negative = inhibition” value is 6.86%.
As for `Cc1ccc(NC(=O)Cn2cc(C(=O)C3CCCCC3)c3ccccc32)cc1`, the “activity change, negative = inhibition” value is 43%.
As for `CCc1nn(CC(=O)NCc2ccccc2)c(=O)c2cccn12`, the “activity change, negative = inhibition” value is 10.7%.
As to `CCN(CC)Cc1c(NC(=O)c2ccc(OC)cc2)sc2c1CCCC2`, the “activity change, negative = inhibition” value is 39.6%.
Take `Cc1ccccc1Oc1nc2ccccn2c(=O)c1/C=C(\C#N)c1nc2ccccc2[nH]1`: the “activity change, negative = inhibition” value is 58.4%.
Take `CCS(=O)(=O)c1ccccc1C(=O)N(Cc1cccnc1)c1nc2cc(C)c(C)cc2s1`: the “activity change, negative = inhibition” value was -4.58%.
The same measure, in the same setting: as for `COc1ccc(/C=C/C(=O)Nc2ccc3nc(N4CCC(C)CC4)cc(C)c3c2)cc1OC`, the figure is -13.4%; as for `COc1ccc(S(=O)(=O)NCCc2sc3nc(-c4ccc(C)cc4)nn3c2C)cc1F`, -14%.
Consider `Cc1ccc(NC(=O)c2ccc(CN3CCN(C)CC3)cc2)cc1Nc1nccc(-c2cccnc2)n1`, for which the “activity change, negative = inhibition” value was -8.06%.
As to `CC1CCCCN1c1nnc(NC(=O)Nc2ccccc2F)s1` (stereo not given), the “activity change, negative = inhibition” value is -7.97%.
Consider `Cc1cccc(CS(=O)(=O)c2ncc(Cl)c(C(=O)Nc3nnc(C(C)C)s3)n2)c1`, for which the Potency was 14.7 µM (active).
With `CCc1ccccc1NC(=O)CSCc1cnn(-c2ccccc2)c1-n1cccc1`, the “activity change, negative = inhibition” value was -1.53%.
As to `CCCCn1c(=N)n(CCOc2ccccc2OC)c2ccccc21`, the Potency was 11.7 µM (active).
With `O=S(=O)(NCC(c1ccco1)S(=O)(=O)c1cccs1)c1ccc(Cl)cc1` (stereo not given), the “activity change, negative = inhibition” value was -6.47%.
In the case of `COc1cc(C(=O)N(CCCN(C)C)c2nc3c(OC)cccc3s2)cc(OC)c1OC`, the “activity change, negative = inhibition” value was -2.29%.
Regarding `CCS(=O)(=O)c1ncc(Cl)c(C(=O)NCc2ccccc2)n1`, the Potency was 3.29 µM (active).
With `Cc1oc2c(cc(NS(=O)(=O)c3ccc(C(C)C)cc3)c3ccccc32)c1C(=O)OCc1ccccc1`, the “activity change, negative = inhibition” value is -26%.
On to `CCc1ccc(S(=O)(=O)c2c(C(=O)c3ccc(C)c(C)c3)cnc3ccccc23)cc1`, for which the “activity change, negative = inhibition” value was -21.5%.
The same measure, in the same setting: the value for `O=C(NCC1CCN(Cc2cccc(Cl)c2)CC1)Nc1ccc(F)c(Cl)c1` was 30.7%.
Same read-out and setting: the value for `COc1ccc(C)cc1NC(=O)CCNS(=O)(=O)c1cccc2nonc12` was 28.1%.
